Compounds with a hit are over-represented: about 7.5% of the library has one in this group of screens.
HCMV antiviral = human cytomegalovirus inhibition; HFF cells, HCMV-luciferase reporter, 72 h; stronger effect = lower value; 410,000 compounds, 4.5% hits; activity change, negative = inhibition, % at 57.5 µM; in the data active = activity change below about -60%; inconclusive = no clear call, values can overlap the other calls; inactive = above about -39%
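After 16 h attachment at 37C, HFF cells received test compound and HCMV-luciferase (1 PFU/cell); reporter luminescence read 72 h later, data normalized against buffer-only and known inhibitor Salinomycin.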
HCV inh = HCV inhibition; Huh7.5.1 HCVcc-Cre infection, luciferase reporter, 44 h; Potency, µM (doses to about 41.8 µM), without a hit: at the top dose activity change, negative = inhibition, most hits filed as inhibitors; 340,000 compounds, 3.4% hits; AID 651820; also: potency is read from the fitted curve at half-maximal effect
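Infectious HCVcc-Cre (~0.5 moi) was added to cells just after compound, with cells seeded 4 h earlier at 1,000 per well. Luciferase activity after 44 h culture reported infection; substrate was incubated 15 min at room temperature before reading.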
Vaccinia Venus = vaccinia inhibition (Venus reporter); Vaccinia virus Venus reporter expression, fluorescence; Potency, µM (doses to about 36.5 µM), for the others: top-dose activity change, negative = inhibition, usual class: inhibitors; 330,000 compounds, 0.46% hits; AID 720580; calls by dose curve; tested in A549 cells; also: potency is read from the fitted curve at half-maximal effect; nearly all actives have a fitted effect of over 30% in size
FMDV antiviral = foot and mouth disease virus antiviral activity. FMDV antiviral cell-based qHTS. Potency, µM (series often up to 57.9 µM), inactives show at the highest dose activity change, negative = inhibition, usual class: inhibitors. 410,000 compounds, 1.2% hits. AID 1159524; calls by dose curve; tested in HEK293T cells; also: read-out not given here; potency is read from the fitted curve at half-maximal effect; nearly all actives have a fitted effect of over 45% in size
Vaccinia mCherry = inhibitors of vaccinia virus infection (mCherry reporter signal); Vaccinia virus mCherry reporter infection, fluorescence; Potency, µM (top dose mostly 36.5 µM), inactives show top-dose activity change, negative = inhibition, hits mostly inhibitors; 310,000 compounds, 0.63% hits; AID 720579; calls by dose curve; tested in A549 cells; also: potency is read from the fitted curve at half-maximal effect; nearly all actives have a fitted effect of over 35% in size
FBPA Giardia inh = blocks Giardia fructose-bisphosphate aldolase activity | AID 2451 | 290,000 compounds, 0.71% hits | Potency, µM (top dose mostly 59.6 µM), without a hit: top-dose activity, negative = inhibition, usual class: inhibitors | A8B2U2 | purified Giardia FBPA; also: potency is read from the fitted curve at half-maximal effect; nearly all actives have a fitted effect of over 55% in size
Target sequence (A8B2U2 whole entry, looked up): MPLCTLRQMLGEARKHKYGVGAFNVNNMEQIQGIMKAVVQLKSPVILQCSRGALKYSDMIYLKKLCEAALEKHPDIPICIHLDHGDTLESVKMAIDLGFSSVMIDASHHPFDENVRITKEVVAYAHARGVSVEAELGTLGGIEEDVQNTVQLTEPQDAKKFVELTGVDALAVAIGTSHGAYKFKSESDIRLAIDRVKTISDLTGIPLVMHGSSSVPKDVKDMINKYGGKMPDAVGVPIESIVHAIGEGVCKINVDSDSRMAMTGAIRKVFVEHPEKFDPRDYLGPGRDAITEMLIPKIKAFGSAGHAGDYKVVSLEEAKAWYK
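40 nM FBPA preincubated 10 min at RT with compound (up to 57.5 uM final), then substrate plus GAPDH/TPI/NAD/arsenate coupling and diaphorase/resazurin added. Fluorescence read after 20 min at RT, 525/598 nm.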
An asterisk follows results filed as active; i = inactive; ? = inconclusive; . = no result shown; [ ] = another dose, or the depositor's remark. Unless noted, calls follow the shape of the dose curve; as a rule, active = well fitted curve in the direction sought with a large enough effect; inconclusive = small, poorly fitted or top-dose-only effect, or another doubt; inactive = no such curve, though single readings can be large; an effect the other way counts as inactive or inconclusive. % is scaled to controls: 0 for no effect and ±100 for the full control effect.

SMILES | HCMV antiviral | HCV inh | Vaccinia Venus | FMDV antiviral | Vaccinia mCherry | FBPA Giardia inh
CC1=CC(C)(C)Nc2ccc(OC(=O)c3cccnc3)cc21 | -92* | ? | . | 28µM* | . | -13%
CCCCOc1ccc(CNC(=O)C2CCN(c3nnc(-n4cccc4CNc4ccc(C)cc4)s3)CC2)cc1 | 6 | . | -30% | -12% | ? | .
c1ccc(CCc2ccccc2-c2nc(-c3cccnc3)no2)cc1 | -22 | 7.1µM* | -13% | ? | . | 24%
CCCc1oc2ccc(NS(=O)(=O)c3ccc(OCC)cc3)cc2c1C(=O)OCC | -65* | . | -25%[7.34 µM] | 33% | -27%[7.34 µM] | .
COC(=O)C(N)Cc1ccc(O)c(O)c1 (centres undefined) | 10 | -4% | 1% | 1% | 5% | ?
Cc1ccc(C)c(-n2c(-c3ccc(Br)cc3)csc2=NC(=O)c2ccccc2F)c1 | -27 | 3.2µM* | -10% | -22% | -10% | -5%
Cc1c(NC(=O)CSc2nc3ccccc3c(=O)n2C(C)C)c(=O)n(-c2ccccc2)n1C | -65* | -13% | . | -14% | . | .
CCOC(=O)N1CCC(NCCNC(=O)c2ccccc2Cl)CC1 | 11 | -25% | . | 5% | . | -19%
C[C@@H]1NC(=O)[C@H](CCC(N)=O)NC(=O)c2cc([N+](=O)[O-])cc(I)c2NCCC[C@@H](C(N)=O)NC1=O | -21 | -5%[8.37 µM] | -17% | 4% | i | -2%
c1ccc(CCCCc2ccncc2)cc1 | -63* | 7% | -8% | -11% | -22% | .
C[C@H](CO)N1C[C@H](C)[C@@H](CN(C)Cc2ccc(Oc3ccccc3)cc2)Oc2c(NC(=O)C3CC3)cccc2C1=O | -32 | 16µM* | ? | -14% | -28% | .
O=C(c1ccccc1)N1N=C(c2ccccc2)CC1c1ccccc1O (centres undefined) | -62* | -12% | -12% | -18% | -25% | -10%
Cn1c(/C=C/c2cccc([N+](=O)[O-])c2)nc2ccccc2c1=O | -61* | -15% | -10% | -29% | i | 4%
CC1(C)Cc2c(c(N3CCOCC3)nc3sc4c(NN)ncnc4c23)CS1 | -88* | ? | . | -5% | . | -7%
COc1ccc(S(=O)(=O)Oc2ccc(C(=S)N3CCOCC3)cc2OC)cc1 | -16 | ? | -13% | ? | -22% | 11%
CCc1ccc(NC(=O)CSc2nnc(-c3ccccc3)n2C)cc1 | . | . | -16% | . | -14% | .
CC1(C(=O)Nc2cnc3ccccc3c2)CCN1C(=O)c1ccccc1CCc1ccccc1 (centres undefined) | -37 | . | -14% | -22% | i | .
CN1C(=O)N(CC(=O)N2CCN(c3ccccc3F)CC2)C(=O)C12CCCCC2 | 18 | 5% | . | -16% | . | .
O=C(N/C(=C\c1cccs1)C(=O)N1CCCCCC1)c1ccccc1 | 17 | 25% | -8% | . | i | 5%
CNC(=O)CN1C(=O)CSc2ncccc21 | ? | 13% | -8% | -24% | i | 1%
O=c1cc(N2CCN(c3ccccc3)CC2)[nH]c(=O)n1C1CCCCC1 | 13 | -4% | 3% | 2% | 2% | 0%
N=c1ncn(C2OC(CO)C(O)C2O)c2nc(Br)[nH]c12 (centres undefined) | 15 | . | -19% | 0% | -20% | .
Cc1ccc(NC(=O)c2cnn3c(C(F)F)cc(-c4ccccc4)nc23)c(C)c1 | -34 | . | -23% | -17% | -15% | .
CCN(CC)c1cccc(OCC(=O)N2c3ccccc3CC2C)c1 (centres undefined) | -77* | ? | . | -5% | . | .
CCOc1ccccc1NC(=O)c1ccc(C(=O)Nc2ccccc2OCC)nc1 | -64* | -4% | . | 3% | . | -1%
SMILES | HCMV antiviral | HCV inh | Vaccinia Venus | FMDV antiviral | Vaccinia mCherry | FBPA Giardia inh
C[C@H](CO)N1C[C@H](C)[C@@H](CN(C)S(C)(=O)=O)Oc2c(NC(=O)Cc3ccccc3)cccc2C1=O | -11 | 9% | -16% | 4% | i | .
COc1ccc(NC(=O)CCc2c(C)nc3cc(-c4cccc(F)c4)nn3c2C)cc1Cl | -31 | . | -6% | -30% | -4% | .
O=S(=O)(c1ccc(-c2csc(Nc3ccc(F)cc3)n2)cc1)N1CCCC1 | -10 | ? | ? | ? | -7% | 11%
Cc1cccn2c(=O)cc(COc3cccc(NC(=O)COc4ccc(F)cc4)c3)nc12 | -90* | . | ? | ? | ? | .
CNc1cc(C)c(C#N)c2nc3ccccc3n12 | 3 | -15% | -11% | -28% | i | -2%
Cn1c(=O)c2c(nc(NCCc3ccccc3)n2CC(=O)NCCc2ccccc2)n(C)c1=O | 75 | -12% | -21% | -25% | . | -4%
CN(C)c1ncnc2c1ncn2C1OC(CO)C(O)C1O (centres undefined) | 2 | 4.5µM* | 10µM* | -18% | 13µM* | 7%
Cc1ccc(C(CNS(=O)(=O)c2ccc(Br)cc2)N2CCN(C)CC2)cc1 (centres undefined) | -30 | 8.9µM* | -27% | -12% | -20% | .
CCOc1ccccc1NC(=O)CN1C=NS(=O)(=O)c2ccccc21 | 2 | . | -14% | -17% | -11% | .
OC(c1ccc(F)cc1)c1nc(-c2ccc(F)c(Cl)c2)cs1 (centres undefined) | ? | . | -11% | 13% | i | .
CCN(CC)C(=O)c1cccc(-c2csc(C(C)(O)c3cccc(F)c3)n2)c1 (centres undefined) | ? | . | ? | 25µM* | -5% | .
O[C@@H]1CN(CC2CCCCC2)[C@@H](c2ccc(Cl)cc2)C[C@H]1n1cc(C2CC2)nn1 | -8 | . | 14µM* | ? | ? | .
CC1=C(C(=O)N(C(C)C)C(C)C)CC(CC(=O)NCCCCc2ccccc2)C(=O)N1Cc1ccc(C(C)(C)C)cc1 (centres undefined) | -105* | . | ? | ? | ? | .
O=C(C1=C(O)C(=O)N(CCc2ccccc2)C1c1ccncc1)c1cc2ccccc2o1 (centres undefined) | -34 | -3% | -4% | -19% | i | 12%
COc1ccccc1Cc1c(-c2ccc(C)cc2)nc2ccc(C)cn12 | 26 | . | . | . | . | .
CC(OC(=O)c1ccccc1NS(=O)(=O)c1cccc(N)c1)C(=O)N(C)Cc1ccccc1 (centres undefined) | -72* | ? | -15% | 7% | -7% | -7%
O=C(CCC1CCCCC1)NC1=NCCS1 | 3 | 28% | -17% | -18% | i | 9%
CCCCCC(C)NC(=S)NC(=O)c1cc(S(=O)(=O)N2CCOCC2)ccc1C (centres undefined) | -62* | ? | ? | ? | -18% | -11%
CCOC(=O)C(C(=O)c1ccccc1)[C@H](CCc1ccccc1)NC(=O)OC (some centres undefined) | . | . | . | . | . | 3%
Cc1ccc(-c2ccc3c(c2)O[C@H](CN(C)Cc2cncnc2)[C@@H](C)CN([C@H](C)CO)S3(=O)=O)cc1 | -12 | . | -7% | 38% | -24% | .
Cc1cc(-c2ccccc2)c(C#N)c(N)n1 | 82 | 7.9µM* | -6% | 1% | . | -1%
O=C(CCc1ccccc1)Nc1cc2c3c(c1)CCC(=O)N3CCC2 | -99* | ? | -4% | -5% | -13% | .
Cc1nc2ccccc2nc1OCC(=O)Nc1ccc2ccccc2c1 | 40 | ? | -7% | -11% | -11% | 1%

Screens (PubChem)
